KCNQ2 enhance: enhances the rat KCNQ2 potassium channel. B-score at 10 µM. 310,000 compounds, 0.54% hits. CHO-K1 KCNQ2, FluxOR thallium flux fluorescence; active compounds read high;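 active = fluorescence ratio B-score at least 3 SD of library B-scores, with initial fluorescence B-score within 3 of them, cut at about 5.3 in these data; same plate scores as AID 2156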;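 note: B-score of peak minus minimum over baseline fluorescence ratio after K+ and Tl+ stimulus; positive B-score means potentiation of KCNQ2 with more thallium influx and brighter signal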
KCNQ2 inh: blocks the rat KCNQ2 potassium channel | B-score at 10 µM | CHO-K1 KCNQ2, FluxOR thallium flux, 20 min; active compounds read low | O88943 | 310,000 compounds, 1.1% hits;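 active = fluorescence ratio B-score at most minus 3 library SDs, with starting brightness B-score within 2 library SDs, cut at about -5.5 in these data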
KCNQ2 inh conf: rat KCNQ2 channel inhibition, confirmatory screen. 1,000 compounds, 57% hits. AID 493025. KCNQ2-expressing cells, thallium flux; active compounds read low. shares compounds with KCNQ2 inh. activity change, negative = inhibition, % at 10 µM
KCNQ1 spec: selectivity of KCNQ2 inhibitors against human KCNQ1. shares compounds with KCNQ2 inh. KCNQ1-expressing cells, FluxOR thallium flux fluorescence; active compounds read low. activity change, negative = inhibition, % at 10 µM. 1,000 compounds, 15% hits. AID 493026;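 active = activity change at least 3 SD of negative controls below their mean in both duplicate wells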;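 note: CHO cells stably transfected with KCNQ1 and depolarized by potassium stimulus; peak minus minimum fluorescence over baseline after thallium addition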
Target sequence (P51787 whole entry, looked up): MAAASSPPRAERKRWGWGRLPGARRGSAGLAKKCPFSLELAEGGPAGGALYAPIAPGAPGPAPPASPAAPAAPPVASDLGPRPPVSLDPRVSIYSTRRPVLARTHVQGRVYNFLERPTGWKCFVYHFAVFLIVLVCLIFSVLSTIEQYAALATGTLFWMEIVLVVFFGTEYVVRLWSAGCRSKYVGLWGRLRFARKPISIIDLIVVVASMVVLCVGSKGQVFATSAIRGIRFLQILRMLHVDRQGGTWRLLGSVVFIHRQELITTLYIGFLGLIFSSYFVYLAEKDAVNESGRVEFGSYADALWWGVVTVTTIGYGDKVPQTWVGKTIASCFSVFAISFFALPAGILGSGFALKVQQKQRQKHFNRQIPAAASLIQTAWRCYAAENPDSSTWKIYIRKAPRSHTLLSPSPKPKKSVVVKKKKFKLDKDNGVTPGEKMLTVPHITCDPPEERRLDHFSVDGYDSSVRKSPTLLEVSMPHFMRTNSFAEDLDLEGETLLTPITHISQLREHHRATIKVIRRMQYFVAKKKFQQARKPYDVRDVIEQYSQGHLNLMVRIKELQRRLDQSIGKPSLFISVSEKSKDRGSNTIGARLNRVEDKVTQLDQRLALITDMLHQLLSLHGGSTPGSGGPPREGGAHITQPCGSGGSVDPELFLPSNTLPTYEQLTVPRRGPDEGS
CHO Tl ctr: counter-screen for KCNQ2 inhibitors: effect in parental CHO cells. 1,000 compounds, 14% hits. thallium flux counter-screen; active compounds read low. shares compounds with KCNQ2 inh. activity change, % at 10 µM
KCNQ2 inh confirm: rat KCNQ2 inhibition confirmed by electrophysiology; shares compounds with KCNQ2 inh; KCNQ2-expressing cells, automated patch clamp current; calls only at 10 µM; 550 compounds, 49% hits; AID 588531
A number is an active result; n = inactive; x = no result shown; + = active, no number. Only some compounds are listed: those with a hit (about 1.6% of all), similar ones and a draw of the others. Unless noted, the rule behind the calls is not given here.

SMILES	KCNQ2 enhance	KCNQ2 inh	KCNQ2 inh conf	KCNQ1 spec	CHO Tl ctr	others
CCOC(=O)N1CCc2c(sc3c2c(=O)n(Cc2ccccc2)c(=O)n3Cc2ccccc2F)C1	n	-12	n	n	n
Oc1c(Cl)cc(Cl)cc1CNn1cnnc1	x	n	x	x	x
Cc1cc(C(=O)CSc2nc3ccccc3o2)c(C)n1CC1CCCO1 (centres undefined)	n	n	x	x	x
CCCN(CCC)c1nc(-c2ccccn2)nc2ccccc12	x	n	x	x	x
CCOc1ccc(/C(O)=C2/C(=O)C(=O)N(CC3CCCO3)C2c2cccs2)cc1 (centres undefined)	x	n	x	x	x
O=C(NC(c1ccccc1)c1ccccc1)N1CCOCC1	x	n	x	x	x
CN(C)C(=O)CSc1nnc(Cc2ccccc2)n1Cc1ccco1	n	n	x	x	x
Oc1ccccc1-c1n[nH]c(=S)n1Cc1ccccc1	n	n	x	x	x
Cc1ccc(C(=O)C(c2ccccc2)N2Cc3ccccc3C2=N)cc1 (centres undefined)	n	-8.6	-32%	n	n	KCNQ2 inh confirm=+
Cc1ccc(CN2CCN(/N=C/c3ccc(C(=O)O)cc3)CC2)c(C)c1	n	-7.3	-26%	n	n	KCNQ2 inh confirm=+
COc1ccccc1CNC(=O)C1CCN(Cc2nc(-c3cccc(Cl)c3)oc2C)CC1	n	-7.78	n	n	n
Clc1cc(Cl)cc(CN2CCSCC2)c1	n	n	x	x	x
Clc1ccc(CO/N=C/c2c(-c3ccccc3)nc3n2CCS3)c(Cl)c1	x	n	x	x	x
Cc1cc(/C=C2/SC(=O)N(CC(=O)N3CCOCC3)C2=O)c(C)n1-c1ccccc1F	n	n	x	x	x
COc1ccc(Cc2c(C)nc(N)nc2Cl)cc1	n	n	x	x	x
COc1cc(NC(=O)c2ccc(Cl)cc2)c(Cl)cc1NC(=O)c1cccnc1	x	n	x	x	x
COc1ccc(CNn2c(-c3cccs3)nc3ccccc3c2=O)cc1OC	n	-9.2	-40%	n	n	KCNQ2 inh confirm=+
Cc1cccc(/C=N/n2c(C3CCCCC3)n[nH]c2=S)c1	x	n	x	x	x
COC(=O)[C@@H]1CC[C@H](C)[C@@H](c2ccc(C)cc2)N1C(=O)c1ccc(/C=N/OC[C@@H](O)COCc2ccco2)cc1	x	n	x	x	x
O=C(c1cnn2c(-c3ccccc3)cc(-c3ccccc3)nc12)N1CCN(Cc2ccccc2)CC1	n	-8.9	-28%	n	n	KCNQ2 inh confirm=n
CCCCn1c(N)c(N(CCOC)C(=O)c2ccc(C)o2)c(=O)[nH]c1=O	x	n	x	x	x
O=C(COC(=O)Cc1c[nH]c2ccccc12)Nc1ccccc1	x	n	x	x	x
Nc1nccnc1C(=O)OCC(=O)c1ccc[nH]1	n	n	x	x	x
Cc1cccc(Oc2ccc3c(c2)cc(C(=O)O)n3C)c1	n	n	x	x	x
Cc1ccccc1NC(=O)c1sc(Cl)nc1-c1ccccc1	n	-8.7	n	n	n
SMILES	KCNQ2 enhance	KCNQ2 inh	KCNQ2 inh conf	KCNQ1 spec	CHO Tl ctr	others
Cc1noc(C)c1CSc1nc2ccccc2c(=O)n1-c1ccc(F)cc1F	n	-7.3	-20%	n	n	KCNQ2 inh confirm=+
COCCNC(=O)C(c1ccc(Cl)cc1)N(C(=O)Cn1nnc2ccccc21)c1cccnc1 (centres undefined)	n	n	x	x	x
O=c1[nH]nnc2c1sc1nc(N3CCOCC3)c3c(c12)CCCC3	n	n	x	x	x
CCN(CC(=O)NCc1ccc(F)cc1)C(=O)CN1CCN(c2cc(Cl)ccc2C)CC1	n	-9.54	-26.5%	n	n	KCNQ2 inh confirm=+
O=C(CCCCn1c(=O)[nH]c2ccsc2c1=O)NCCc1ccccc1	n	n	x	x	x
COc1ccc(C(=O)NCCC2=CCCCC2)cc1	x	n	x	x	x
CC(NC(=O)/C(C#N)=C/c1ccc(Cl)c([N+](=O)[O-])c1)c1ccccc1 (centres undefined)	n	-11	-26%	n	n	KCNQ2 inh confirm=n
COC(=O)C(C)NC(=O)C12CC3CC(C1)CC(c1ccc(C)cc1)(C3)C2 (centres undefined)	x	n	x	x	x
N#Cc1c(-n2ccnc2)cccc1-n1ccnc1	x	n	x	x	x
c1ccc(Nc2c3c(nc4ccccc24)CCC3)cc1	n	n	x	x	x
COc1cc(C)c(S(=O)(=O)NOCc2ccc([N+](=O)[O-])cc2)c(C)c1C	n	n	x	x	x
Cc1cccc(Oc2ccccc2NC(=O)CN2C(=O)NC3(CCCC3)C2=O)c1	n	n	x	x	x
O=C(NC1CCCC1)c1cc2nc(-c3ccccc3)cc(-c3ccccc3)n2n1	x	n	x	x	x
Cc1ccc(C(=O)NCC(c2ccco2)N2CCc3ccccc3C2)cc1C (centres undefined)	n	-8.8	-28%	n	n
C#CCOc1ccc2ccccc2c1/C=C(/C#N)c1ccc(C(=O)O)cc1	x	n	x	x	x
COC(=O)N(NC(=O)C(O)(c1ccccc1)c1ccccc1)c1ccccc1	n	-7	n	n	n
O=C(O)c1ccc(Cl)c(NC(=S)NC(=O)c2ccccc2[N+](=O)[O-])c1	n	n	x	x	x
COc1cc2cc(C(c3nnnn3C3CCCC3)N3CCCCC3)c(=O)[nH]c2cc1OC (centres undefined)	n	-7	-22%	n	n	KCNQ2 inh confirm=+
CCOc1ccc(-c2cc(N)n(S(=O)(=O)c3ccc(OC)cc3)n2)cc1	n	n	x	x	x
COc1ccc(NC(=O)c2csc3c2CCCC3)cc1	x	n	x	x	x
O=C(NCC(=O)N1CC(O)CC1C(=O)N1CC(O)CC1C(=O)OCc1ccccc1)OCc1ccccc1 (centres undefined)	n	n	x	x	x
CCOc1ccc(C(=O)Nc2cccc(-c3nc4cccnc4o3)c2)cc1Cl	n	-10.3	n	n	n
CCN(CC)CC(=O)Nc1sc(C)c(C)c1C(=O)c1ccc(C)cc1	n	-6.61	n	n	n
O=C(O)Cc1coc2ccc3ccccc3c12	n	n	x	x	x
Cc1ccc(NC(=O)C2OCCc3ccccc32)cc1Cl (centres undefined)	x	n	x	x	x
SMILES	KCNQ2 enhance	KCNQ2 inh	KCNQ2 inh conf	KCNQ1 spec	CHO Tl ctr	others
Cc1nn(-c2ccccc2)c(/N=C/c2ccccc2O)c1-c1ccccc1	n	-10.8	-43.0%	-50.5%	-43.0%	KCNQ2 inh confirm=n
CN(C)C(=O)c1ccccc1Sc1ccc(Cl)cc1Cl	x	n	x	x	x
O=C(/C(=N/N=C/c1ccc(O)c(O)c1)c1ccccc1)c1ccccc1	x	n	x	x	x
COc1cc(/C=N/NC2=NS(=O)(=O)c3ccccc32)cc(OC)c1OC	n	n	x	x	x
Cc1cc(=O)n2nc(N3CCCC(C(=O)NCc4ccccc4C)C3)sc2n1 (centres undefined)	x	n	x	x	x
COc1ccccc1CNC(=O)COC(=O)c1ccc(C)c(S(=O)(=O)N2CCCCC2)c1	n	-8.4	-36%	-39%	-26%	KCNQ2 inh confirm=+
Cc1ccnc(NCc2cccc3ccccc23)c1	n	-6.92	-40.0%	-29.0%	-28.5%
Cc1sc(NC(=O)COc2ccccc2)c(C#N)c1-c1ccccc1	x	n	x	x	x
O=C(c1ccccc1)N1CCN(c2ccc(Cl)cc2)CC1	x	n	x	x	x
COc1ccc(-c2csc(NC(=O)c3ccc(OCC(=O)N4CCOCC4)c(OC)c3)n2)cc1OC	x	n	x	x	x

Screening data as filed in PubChem.
